According to PubChem BioAssay (NCI):
Compounds without any hit were thinned out: in the full panel of roughly 83,000, 20% have a hit.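 How to read the values: 0–100, growth inhibition (40 = 60% inhibited); 0, no net growth; -100 to 0, cell death (-40 = 40% of starting cells died; -100 = all dead).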 Unmarked numbers belong to inactive results. Activity calls are given as the source filed them. Rule for the calls: active = growth percent below 10; inactive = the rest.

Each molecule was assayed on A549/ATCC NSCLC (assay: NCI-60 one-dose screen, 48 h (100 = growth as untreated, 0 = no growth, -100 = all killed)). Conditions: 10 µM unless noted.
With C[C@]12CC[C@@H]3c4cc(O)c(O)cc4CC[C@H]3[C@@H]1CC[C@@H]2O the growth was 43.3%.
In the case of CCCOC(=O)C1(O)CCCC1, the growth is reported as 105%.
With COC1=CC(c2ccc[nH]2)=N/C1=C\c1[nH]c(C)c(C(=O)CCCCC(=O)NCc2ccccc2)c1C the growth was 1.81% (active).
O=C(NNC(=S)Nc1ccccc1)c1ccccn1 showed a growth of 24.3%.
For COc1cc(NC(=O)CCl)ccc(=O)c1, the growth was 84.5%.
For COc1ccc(S(=O)(=O)N2CCN(c3cc4c(cc3F)c(=O)c(C(=O)O)cn4C3CC3)CC2)c(OC)c1, the growth was 93.6%.
COc1ccc(Cn2cc(COc3cc(/C=C/C(=O)c4cc(OC)c(OC)c(OC)c4)ccc3OC)nn2)cc1 was tested, and the growth was 60.1%.
COc1cc(C(=O)OCCCCCCCCCCC[P+](c2ccccc2)(c2ccccc2)c2ccccc2)ccc1O was tested, and the growth was -8.01% (active).
For CC(C(=O)n1cc(-c2ccccc2)c(-c2ccccc2)c1)c1ccccc1 (stereo not drawn), the growth was 88.7%.
With C=CCOc1cccc(/C=C/C(=O)c2sc(Nc3cccnc3)nc2C)c1 the growth was 70.9%.
O=C(CCCn1c(=O)c2sc3ccccc3c2n2nnc(-c3ccccc3)c12)NCCc1cnc[nH]1 was tested, and the growth was -45.7% (active).
Work on CCC1CCc2nc3sc(C(=O)Nc4cccc(C)c4)c(N)c3cc2C1 (stereo not drawn) yielded a growth of 77.3%.
For Cc1cccc(NC(=O)c2sc3nc4c(cc3c2N)CCCC4)c1, the growth was 31.5%.
COc1ccc(-c2cn[nH]c2-c2cc(OC)c3c(c2)OCCO3)cc1 was tested, and the growth was 30%.
For CC(C)C[C@H](NC(=O)Cn1ccc(NCc2ccccc2)cc1=O)B(O)O, the growth was 40.4%.
For CC[C@H](C)[C@H]1NC(=O)[C@@H](N[C@](C)(O)[C@@H](N)CC(C)C)[C@@H](C)OC(=O)[C@H](Cc2ccc(OC)cc2)N(C)C(=O)[C@@H]2CCCN2C(=O)[C@H](CC(C)C)NC(=O)[C@@H](C)C(=O)[C@H](C(C)C)OC(=O)C[C@@H]1O, the growth was -22.7% (active).
CCNC(=O)C1CCCN1C(=O)C(CCCN=C(N)N)NC(=O)C(CC(C)C)NC(=O)C(CC(C)C)NC(=O)C(Cc1ccc(O)cc1)NC(=O)C(CO)NC(=O)C(Cc1c[nH]c2ccccc12)NC(=O)C(Cc1cnc[nH]1)NC(=O)C1CCC(=O)N1 (stereo not drawn) gave a growth of 81.6%.
For COC(=O)c1cc(-c2cccs2)c(C#N)c(N)c1C#N, the growth was 101%.
In the case of O=C1N=C(c2c(-c3[nH]c(=O)c4ccc(Br)cc4c3O)c(O)c3ccccc3c2O)C(=O)c2cc(Br)ccc21, the growth is reported as -32.2% (active).
For CC[C@]1(O)C[C@@H]2CN(Cc3c([nH]c4ccccc34)[C@@](C(=O)OC)(c3cc4c(cc3OC)N(C)[C@H]3[C@@](O)(C(=O)OC)[C@H](OC(C)=O)[C@]5(CC)[C@@H]6C[C@@H]6CN6CC[C@]43[C@@H]65)C2)C1, the growth was 22.2%.
CCOC(=O)[C@H](CSSc1ncnc2cc[nH]c12)NC(=O)[C@@H](C)c1ccc2cc(OC)ccc2c1 gave a growth of 59.9%.
In the case of Cc1nc(Nc2cccnc2)sc1C(=O)/C=C/c1ccc(F)cc1, the growth is reported as 25.2%.
COc1ccc(C2=CC(c3ccc(Oc4ccnc5cc(Cl)ccc45)c(OC)c3)c3c(nc(OC)[nH]c3=O)N2)cc1 (stereo not drawn) was tested, and the growth was 65.5%.
With COc1ccccc1CNCCCN1C(=O)c2ccc3c4c(ccc(c24)C1=O)C(=O)N(CCCNCCCCNCCCCN)C3=O the growth was -3.81% (active).
With Cc1cc(C)c(S(=O)(=O)N2CCN(c3cc4c(cc3F)c(=O)c(C(=O)O)cn4C3CC3)CC2)c(C)c1 the growth was 20.3%.
With COc1ccc(C(=O)/C=C/c2cc(C(=O)c3cc(OC)c(OC)c(OC)c3)ccc2OC)cc1 the growth was 85.3%.
For NC(=O)NC(=O)/C=C/C(=O)OCCCl, the growth was 105%.
COc1cc2nc(N3CCC[C@@H](NC4=CC(=O)c5ccccc5C4=O)C3)nc(N)c2cc1OC was tested, and the growth was -74.6% (active).
For O=S(=O)(c1ccccc1)n1ccc(-c2ccc3c(c2)CCO3)n1, the growth was 78.8%.
Work on O=C(CNc1ccc(Cl)cc1)Nc1ccc(-c2nc3ccccc3s2)cc1 yielded a growth of 89%.
COc1ccc(/C=C2\CCCC3=C2NC(C)=NC3c2ccc(OC)c(OC)c2)cc1OC (stereo not drawn) gave a growth of 18%.
Molecule COc1cc(OC)c(C(=O)/C=C/c2ccc(C(F)(F)F)cc2)c(OC)c1 has a growth of 53.5%.
Molecule O=C(CCl)NCCNc1nccc(Nc2ccc(S(=O)(=O)Nc3ccccn3)cc2)n1 has a growth of 56.8%.
O=C(O)c1ccc(-n2c(=O)c3ccccc3c3ccccc3c2=O)cc1 gave a growth of 106%.
Cc1nn(-c2ccc(Cl)cc2)c(=O)n1CCOc1ccccc1Cl showed a growth of 89.9%.
CC(C)(C)OC(=O)N[C@@H](Cc1ccccc1)C(=O)N(Cc1ccccc1)C1(C(=O)NCc2ccccc2)CCN(Cc2ccccc2)CC1 showed a growth of 24.8%.
COc1ccc(C(=O)c2cc(OC)c(OC)c(OC)c2)cc1/C=C/C(=O)c1ccc(OC)c(OC)c1 gave a growth of 57.1%.
CCCCNC(=O)NS(=O)(=O)c1ccc(N2N=C(c3ccc(C)cc3C)CC2c2ccc(OC)cc2)cc1 (stereo not drawn) showed a growth of 38.4%.
